These results are taken from PubChem BioAssay (Tox21).

A short description of experiment [1]: cAMP Responsive Elements (CRE) small molecule antagonists, cell-based qHTS assay: qHTS cell viability counter screen (AID 2060913). Note: nearly all actives have a fitted effect of over 40% in size. In outline:
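Steps: cells plated and held 18 hrs at 37 C/5% CO2; compounds and NKH477 (0.25 uM final) added; 3 hrs incubation; reporter substrate read; CellTiter-Glo added to measure cytotoxicity by luminescence.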
For orientation: In qHTS, concentration-response curves come from the screen itself.

Experiment [2] is described as follows: cAMP Responsive Elements (CRE) small molecule agonists, cell-based qHTS assay: qHTS cell viability counter screen (AID 2060914). Note: nearly all actives have a fitted effect of over 50% in size. In short, it runs like this:
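Luminescence read-out (CellTiter-Glo, 30 min RT) of ATP-based viability in CRE-bla HEK 293T cells, run in the same wells as the β-lactamase reporter assay after 3 h compound treatment at 37 °C.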

Inconclusive results are not listed. A number with no mark means an inactive call. Active and inactive are the calls of the source. Calls come from the whole dose curve; as a rule, active = well fitted cell-killing curve with a large enough effect in the repeat runs; inconclusive = weak or mixed curves, or effect the other way; inactive = flat fitted curve, though single readings scatter.
% is set by controls: 0 for no effect and ±100 for the full control effect; potency is the fitted concentration of half-maximal effect.

On to `CN1CCN(C2=Nc3ccccc3Sc3ccc(Cl)cc32)CC1`, for which the Potency entry in experiment [1] and in experiment [2] was “inactive” throughout.
For `CCCOC(=O)c1ccccc1`, the Potency result in experiment [1] and in experiment [2] was “inactive” in each case.
For the compound `CC(=O)OC(C)=O`, the Potency result in experiment [1] and in experiment [2] was “inactive” in each case.
For the compound `CCC(=O)c1cccc(Cl)c1`, the Potency result in experiment [1] and in experiment [2] was “inactive” each time.
Regarding `ICCc1ccccc1`, the Potency result in experiment [1] and in experiment [2] was “inactive” each time.
Turning to `CCCCCCCCCCCCCOC(=O)CCSCCC(=O)OCCCCCCCCCCCCC`, in experiment [1], the viability change, negative = cytotoxic is 3.07% [at 18.9 µM]. The activity change, negative = cytotoxicity in experiment [2] was -4.92% [at 18.9 µM].
In the case of `N#CCCNCCC#N`, the Potency result in experiment [1] and in experiment [2] was “inactive” in each case.
Take `O=CN1CCCCC1`: the Potency entry in experiment [1] and in experiment [2] was “inactive” in each case.
For `CC1=CC(=O)CC(C)(C)C1`, the Potency entry in experiment [1] and in experiment [2] was “inactive” in each case.
In the case of `OCCOCCOCCO`, the Potency result in experiment [1] and in experiment [2] was “inactive” in each case.
Regarding `O=P(c1ccccc1)(c1ccccc1)c1ccccc1`, the Potency result in experiment [1] and in experiment [2] was “inactive” each time.
In the case of `CCCCCCCC/C=C\CCCCCCCCOCCO`, the Potency in experiment [1] is 79.4 µM (active); in experiment [2], 63.1 µM (active).
Taken in the same sequence, the figures for `Cc1ccc(N)nc1` were “inactive” and “inactive”.
As for `Cc1cccc(C)c1NC(=O)C(C)N` (stereo not given), the Potency result in experiment [1] and in experiment [2] was “inactive” in each case.
Consider `C/C=C/c1ccc(OC)c(OC)c1`, for which the Potency result in experiment [1] and in experiment [2] was “inactive” throughout.
As to `CCCCCCCCCC#N`, the Potency result in experiment [1] and in experiment [2] was “inactive” in each case.
In the case of `CCCCCCCCCCCCO`, the Potency entry in experiment [1] and in experiment [2] was “inactive” throughout.
Regarding `CC(=O)OCCOCCOCCOC(C)=O`, the Potency entry in experiment [1] and in experiment [2] was “inactive” each time.
As to `C=C(C)C(=O)OCCCCCCCC(C)C`, the Potency result in experiment [1] and in experiment [2] was “inactive” throughout.
Regarding `CCCCCCCCCOC(=O)c1ccccc1C(=O)OCCCCCCCCC`, the Potency entry in experiment [1] and in experiment [2] was “inactive” each time.
Take `CC1=C2[C@@H]([C@H](C)CC[C@H]2/C=C(\C)C(=O)O)[C@H](O)C1`: the Potency result in experiment [1] and in experiment [2] was “inactive” each time.
For the compound `NC(=O)c1ccc([N+](=O)[O-])cc1Cl`, the Potency entry in experiment [1] and in experiment [2] was “inactive” in each case.
Take `C[N+](C)(CCOc1ccccc1)Cc1cccs1`: the Potency entry in experiment [1] and in experiment [2] was “inactive” throughout.
As to `CCCCCCCCCCC[C@@H](C[C@@H]1OC(=O)[C@H]1CCCCCC)OC(=O)[C@H](CC(C)C)NC=O`, the Potency result in experiment [1] and in experiment [2] was “inactive” each time.
Turning to `Cc1ccc(S(=O)(=O)NCl)cc1`, the Potency entry in experiment [1] and in experiment [2] was “inactive” in each case.
On to `CC(C)CCOC(=O)CC(C)C`, for which the Potency result in experiment [1] and in experiment [2] was “inactive” throughout.
Turning to `O=C(O)CCC(=O)C(=O)O`, the Potency result in experiment [1] and in experiment [2] was “inactive” in each case.
Regarding `c1ccc(-c2ccccc2-c2ccccc2)cc1`, the Potency entry in experiment [1] and in experiment [2] was “inactive” in each case.
In the case of `CC[C@H]1CC[C@H](NCc2cc3c(cc2OC)[C@H]2C[C@H]2C(=O)N3C)[C@H](c2ccccc2)N1`, the Potency result in experiment [1] and in experiment [2] was “inactive” throughout.
For `COc1cc(CNC(=O)CCCC/C=C/C(C)C)ccc1O`, the Potency entry in experiment [1] and in experiment [2] was “inactive” each time.
As for `CCCCCCCCCCCC(=O)OCC(C)OC(=O)CCCCC(=O)O` (stereo not given), the Potency result in experiment [1] and in experiment [2] was “inactive” throughout.
With `O=c1[nH]c2ccc(Cl)cc2o1`, the Potency entry in experiment [1] and in experiment [2] was “inactive” each time.
For `CCCCCCCC=O`, the Potency entry in experiment [1] and in experiment [2] was “inactive” in each case.
With `CCCCCCCC/C=C\CCCCCCCC(=O)OCCOC(=O)CCCCCCC/C=C\CCCCCCCC`, the Potency result in experiment [1] and in experiment [2] was “inactive” in each case.
As for `COc1cc(C)cc(O)c1`, the Potency result in experiment [1] and in experiment [2] was “inactive” each time.
As to `CC(C)NC[C@@H](O)COc1ccc(CC(N)=O)cc1`, the Potency entry in experiment [1] and in experiment [2] was “inactive” throughout.
For the compound `CC(C)Cn1cnc2c1c(=O)n(C)c(=O)n2C`, the Potency result in experiment [1] and in experiment [2] was “inactive” throughout.
With `COC(C)(OC)OC`, the Potency entry in experiment [1] and in experiment [2] was “inactive” throughout.
Consider `O=C(Cn1ccnc1[N+](=O)[O-])NCc1ccccc1`, for which the Potency entry in experiment [1] and in experiment [2] was “inactive” throughout.
As for `COc1ccc(NS(=O)(=O)c2ccc(N)cc2)nn1`, the Potency entry in experiment [1] and in experiment [2] was “inactive” in each case.
As to `O=C(Oc1ccccc1)c1ccc2ccccc2c1O`, the Potency entry in experiment [1] and in experiment [2] was “inactive” in each case.
As to `COc1ccc(C#N)cc1`, the Potency entry in experiment [1] and in experiment [2] was “inactive” throughout.
In the case of `O=C(Nc1ccc([N+](=O)[O-])cc1)Nc1ccc([N+](=O)[O-])cc1` (tested in a mixture with another compound), the Potency result in experiment [1] and in experiment [2] was “inactive” throughout.
As to `FC(F)(F)c1ccc(Cl)c(Cl)c1`, the Potency entry in experiment [1] and in experiment [2] was “inactive” each time.
Take `COc1ccc2c(c1)c1c3n2CCN(C)C3=NCC1`: the Potency result in experiment [1] and in experiment [2] was “inactive” each time.
`CO[Si](CCCNCCC[Si](OC)(OC)OC)(OC)OC`: the Potency entry in experiment [1] and in experiment [2] was “inactive” throughout.
In the case of `CC(=O)C1(C)CC2=C(CCCC2(C)C)CC1C` (stereo not given), the Potency entry in experiment [1] and in experiment [2] was “inactive” in each case.
With `C/C=C/C=C/CO`, the Potency entry in experiment [1] and in experiment [2] was “inactive” throughout.
As for `O=C1c2cccc3c2[C@H](CCC3)CN1[C@@H]1CN2CCC1CC2`, the Potency entry in experiment [1] and in experiment [2] was “inactive” throughout.
On to `O=C(NCCN1CCOCC1)c1ccc(Cl)cc1`, for which the Potency result in experiment [1] and in experiment [2] was “inactive” in each case.
On to `O=Nc1ccc(O)cc1`, for which the Potency entry in experiment [1] and in experiment [2] was “inactive” in each case.
In the case of `CC12CCC(C1)C(C)(C)C2O` (stereo not given), the Potency result in experiment [1] and in experiment [2] was “inactive” each time.
Turning to `CCOC(=O)C(C)(C)Oc1ccc(Cl)cc1`, the Potency entry in experiment [1] and in experiment [2] was “inactive” in each case.
Turning to `CC(=O)N[C@@H](CCC(=O)O)C(=O)O`, the Potency entry in experiment [1] and in experiment [2] was “inactive” each time.
Turning to `Brc1cc(Br)cc(Br)c1`, the Potency entry in experiment [1] and in experiment [2] was “inactive” in each case.
`CCCCCCCCCOS(=O)(=O)O`: the Potency result in experiment [1] and in experiment [2] was “inactive” in each case.
As to `C=CC(C)(CCC=C(C)C)OC(=O)C(C)C` (stereo not given), the Potency entry in experiment [1] and in experiment [2] was “inactive” each time.
On to `CCC(C)N` (stereo not given), for which the Potency result in experiment [1] and in experiment [2] was “inactive” in each case.
For `C1COC(NC(C2CC2)C2CC2)=N1`, the Potency result in experiment [1] and in experiment [2] was “inactive” throughout.
Regarding `CCOC(=O)[C@H](CCc1ccccc1)N[C@@H](C)C(=O)N1C(=O)N(C)C[C@H]1C(=O)O`, the Potency result in experiment [1] and in experiment [2] was “inactive” throughout.
